# Hit rate of the full screen: of about 52,000 compounds, about 1,700 (3.3%) were called active. Cut-off read from the data, not from the text of the source: active = survival mostly below about 52% (no sharp cut-off); inactive = mostly above about 56%. Only a selection was taken, and actives are over-represented in it overall.
# Test system: Wild type
# Assay: S. aureus survival, RN4220 and DeltatarO strains – OD600, teichoic acid synthesis inhibitors, primary screen (AID 463173)
# Details: S. aureus RN4220 wild type/DeltatarO growth, OD600, 18 h, stronger effect = lower value, screened at 18.75 µg/mL (by protocol)
row,Structure (SMILES),survival
1,COC(=O)c1c(NC(=O)COc2ccc(Cl)cc2C)sc2c1CCCCC2,83% (inactive)
2,Cc1c(Cl)cccc1-n1ncc(C(=O)NC2CCCCC2)c1C1CCN(C(=O)OC(C)(C)C)CC1,75% (inactive)
3,COC(=O)C1CCCc2c1[nH]c1ccc(Cl)cc21 (stereo unspecified),142% (inactive)
4,CC(C)(C)OC(=O)N1CCC(c2c(C(=O)NCc3ccccn3)cnn2-c2ccccc2Cl)CC1,-6% (active)
5,COc1ccc(OC)c(-c2cc(C(=O)Nc3ccc(C)c(C)c3)no2)c1,-9% (active)
6,CCOc1ccc(C2=C(C(=O)CC)Sc3nncn3N2C(=O)CC)cc1,-1% (active)
7,CCc1ccc(CNC(=O)c2sc3ncccc3c2-n2c(C)ccc2C)cc1,-3% (active)
8,CCOC(=O)c1ccc(NC(=O)CSc2ccc(-c3ccccn3)nn2)cc1,90% (inactive)
9,COc1ccccc1NC(=O)C1=C(C)Nc2c(C(=O)Nc3cccc(C)c3)cnn2C1c1ccccc1C (stereo unspecified),69% (inactive)
10,COCCCNC(=O)c1ccc2c(c1)nc(C)n2-c1cccc(C)c1,69% (inactive)
11,CCOc1ccccc1CNCCNC(=O)c1nonc1N,128% (inactive)
12,CCCNC(=O)Cn1c(=O)c2cccn2c2cccnc21,89% (inactive)
13,COc1ccc(NC(=O)CS(=O)CC(=O)Nc2cc(OC)ccc2OC)cc1 (stereo unspecified),107% (inactive)
14,Cc1ccc(-c2nc3cccc(C)n3c2Nc2ccc3c(c2)OCO3)o1,22% (inactive)
15,COc1ccccc1CNC(=O)CCNS(=O)(=O)c1ccc2c(c1)oc(=O)n2C,83% (inactive)
16,CSc1nnc2n(-c3cccc(C)c3)c(=O)c3c4c(sc3n12)CCCC4,79% (inactive)
17,Fc1ccc(NCc2ccccc2-c2nnc(-c3ccccc3Cl)o2)cc1,89% (inactive)
18,Cc1ccccc1-c1nc(CS(=O)(=O)CC(=O)NCCCc2ccccc2)c(C)o1,138% (inactive)
19,O=C(CSc1nc(=O)n(Cc2ccco2)c2c1CCC2)Nc1ccccc1C(F)(F)F,138% (inactive)
20,CCOC(=O)C1(C)C=C(Nc2cccc(C)c2)C(=O)N1c1ccccc1 (stereo unspecified),51% (inactive)
21,COc1ccc(CCNC(=O)c2cc(C)nc3c2c(C)nn3-c2ccccc2)cc1OC,76% (inactive)
22,CCn1c(=O)cc(SCC(=O)NCc2cccc(Cl)c2)c2ccccc21,60% (inactive)
23,CCc1ccccc1NC(=O)Cn1nnc(C(=O)NCc2ccccc2Cl)c1N,-3% (active)

row,Structure (SMILES),survival
1,Cc1ccc(-c2nc(S(=O)(=O)c3ccc(C)cc3)c(N3CCCCCC3)o2)cc1,84% (inactive)
2,COc1ccc(-c2cn3nc(N4CCCC(C(=O)Nc5ccc(Cl)cc5C)C4)sc3n2)cc1 (stereo unspecified),77% (inactive)
3,Cc1ccccc1CNC(=O)c1ccc(Cn2c(SCc3cccc(F)c3)nc3cccnc32)cc1,70% (inactive)
4,CN(C)c1cc(Nc2ccc(Cl)cc2)c2c3c(onc13)-c1ccccc1C2=O,96% (inactive)
5,COc1ccccc1Nc1cc(C)nc2nc(-c3ccccc3)nn12,14% (active)
6,Cc1ccccc1Nc1sc(C(=O)c2ccc(F)cc2)c(N)c1C(=O)NCCc1ccccc1,55% (inactive)
7,Cc1cc(C)cc(C(=O)Nc2cc(C(F)(F)F)ccc2N2CCN(c3ccccc3)CC2)c1,78% (inactive)
8,O=C(COC(=O)c1cccc(NC(=O)c2ccc(Br)cc2)c1)c1ccc(Cl)cc1,93% (inactive)
9,Cc1ccc(C)c(N2CCN(c3nc4ccccc4c4nc(-c5cccnc5)nn34)CC2)c1,82% (inactive)
10,CCCN(CCC)CCNC(=O)Cn1cc2c(n1)-c1c(oc(C(=O)N3CCCC3)c1C)CC2,106% (inactive)
11,CCS(=O)(=O)N1CC(=O)N(c2cc(C)ccc2C)C(C)(C(=O)NC2CCCCC2)C1 (stereo unspecified),59% (inactive)
12,CC(=O)Nc1ccc(NC(=O)c2cc3sccc3n2Cc2ccc(Cl)cc2)cc1,91% (inactive)
13,Cc1ccc(CNC(=O)c2ccc3oc(=O)n(Cc4ccccc4)c3c2)cc1,57% (inactive)
14,Cc1ccc(-c2cn3c(n2)sc2cc(C(=O)NCCCN4CCCCC4)ccc23)cc1,-1% (active)
15,COc1ccc(-c2nc(CCNC(=O)Cc3ccc(F)cc3)cs2)cc1,134% (inactive)
16,CC1(C)C(=O)N(CC(=O)Nc2ccc(Cl)cc2)c2ccccc21,59% (inactive)
17,COc1ccccc1N1CCN(C(=O)c2cc(-c3ccccc3O)on2)CC1,66% (inactive)
18,COc1ccc(S(=O)(=O)Nc2ccc(-c3cn4ccsc4n3)cc2)cc1C,133% (inactive)
19,Cc1ccc2cccc(NC(=O)c3cccc4c(Br)cccc34)c2n1,134% (inactive)
20,Cc1oc(-c2ccccc2)nc1CNC(=O)NC1CCCCC1,72% (inactive)
21,Cc1ccccc1Cn1c(-c2cccs2)nc2ccccc21,26% (active)
22,COC(=O)c1c(NC(=O)COc2cc(C)ccc2C(C)C)sc2c1CCC(C)C2 (stereo unspecified),66% (inactive)
23,CC(=O)c1ccc(S(=O)(=O)N2CCn3cccc3C2c2ccc(F)c(F)c2)cc1 (stereo unspecified),68% (inactive)

row,Structure (SMILES),survival
1,O=C(CCC1N=C2c3ccccc3N=C(SCC(=O)Nc3ccccc3F)N2C1=O)NCc1ccccc1 (stereo unspecified),76% (inactive)
2,COc1cccc(CNC(=O)CN2C(=O)COc3ccc(S(=O)(=O)Nc4ccccc4)cc32)c1,73% (inactive)
3,CCCCn1c(CCCN2C(=O)c3ccccc3C2=O)nc2ccccc2c1=O,104% (inactive)
4,O=C(Nc1ccc(F)cc1)Nc1ccc2snnc2c1,45% (inactive)
5,O=C1CCSc2ccc(S(=O)(=O)Nc3cccc(C(F)(F)F)c3)cc2N1,-4% (active)
6,COc1ccc(-c2noc(CN(C(=O)COc3cc(C)c(Br)c(C)c3)C(C)C)n2)cc1,7% (active)
7,COc1ccc(CC(=O)NCCS(=O)(=O)N2CCN(c3ccccc3F)CC2)cc1OC,66% (inactive)
8,COc1ccc(-n2nc(-c3ccc(C)cc3)c3cnc4cc(F)c(F)cc4c32)cc1,85% (inactive)
9,COC(=O)c1sc2cccc(F)c2c1S(=O)(=O)Nc1cc(C)c(Cl)cc1OC,85% (inactive)
10,CCc1cccc(NS(=O)(=O)c2ccc3c(c2)CC(C)N3C(=O)C2CC2)c1 (stereo unspecified),80% (inactive)
11,Cc1ccc(C)c(C(=O)CSc2nc(-c3ccccc3)nc3c2CCCC3)c1,6% (active)
12,Cc1cccc2nc(Cn3c(=O)n(-c4ccc(Cl)cc4)c(=O)c4c5c(sc43)CCC5)cc(=O)n12,121% (inactive)
13,CCOc1ccccc1CNC(=O)Cn1c(-c2ccccc2)cc(C(C)=O)c1C,67% (inactive)
14,CCOc1ccc(C(=O)Nc2ccccc2C(=O)OCc2cc(=O)n3nc(C4CC4)sc3n2)cc1,78% (inactive)
15,O=C(Nc1ccc(C(=O)OCc2cc(=O)n3c4c(sc3n2)CCCC4)cc1)c1cccc(F)c1,81% (inactive)
16,Cc1cn2c(=O)cc(COC(=O)COc3ccc(C)c(C)c3)nc2s1,63% (inactive)
17,CCOC(=O)c1cccc(NC(=O)CCSCCc2ccccn2)c1,68% (inactive)
18,Cc1c(Cl)cccc1NC(=O)C(=O)NCCc1csc2nc(-c3ccccc3F)nn12,1% (active)
19,COc1ccc(C(=O)NCC(c2ccco2)S(=O)(=O)c2ccccc2)cc1 (stereo unspecified),-6% (active)
20,Cc1ccc(-c2nc(-c3cccs3)c(-c3cccs3)[nH]2)cc1,76% (inactive)
21,CN1c2ccccc2Oc2nnc(N3CCN(Cc4ccccc4)CC3)cc21,110% (inactive)
22,Cc1ccc(N2CC(NC(=O)C3CCCC3)CC2=O)cc1 (stereo unspecified),55% (inactive)
23,COc1ccc(F)cc1S(=O)(=O)Nc1cccc(-c2ccc(N3CCC(C)CC3)nn2)c1,129% (inactive)

row,Structure (SMILES),survival
1,COc1ccc(-c2n[nH]c3c2C(c2ccc(O)cc2)N(c2ccc(Br)cc2)C3=O)cc1 (stereo unspecified),11% (active)
2,O=S(=O)(NCCSc1nnnn1-c1ccccc1)c1ccc(F)cc1,76% (inactive)
3,Cc1ccccc1Cn1nnc2sc3c(c2c1=O)CCCC3,0% (active)
4,CC(=O)N1CCc2c(sc3c2c(=O)n(-c2ccccc2C)c(=O)n3CC(=O)Nc2ccccc2)C1,69% (inactive)
5,COc1ccc(S(=O)(=O)c2cn(C)c3ccc(C)cc3c2=O)cc1,82% (inactive)
6,CCOC(=O)C1CCCN(C(=O)c2ccc(C)c(NC(=O)c3nsc4ccccc34)c2)C1 (stereo unspecified),123% (inactive)
7,COc1cc(Cn2c(=O)sc3ccccc32)ccc1OC(C)C,41% (inactive)
8,CCC(=O)NCc1nc2ccccc2n1Cc1ccccc1,106% (inactive)
9,CCCC(C(=O)Nc1cc(C)c(Cl)cc1OC)N1Cc2ccccc2C1=O (stereo unspecified),71% (inactive)
10,CCn1c(COc2ccc(Cl)cc2Cl)nc2ccccc21,78% (inactive)
11,Cc1ccc(C)c(NC(=O)NCc2ccc3c(c2)CCN3C(=O)c2ccccc2)c1,66% (inactive)
12,O=C(COc1ccc(Cl)cc1)Nc1ccc(O)c(-c2nc3ccccc3s2)c1,69% (inactive)
13,COc1cccc(C(=O)Nc2cc3c(cc2C(=O)c2ccc(C)cc2)OCCO3)c1,71% (inactive)
14,CCC1Oc2ccccc2N(CC(=O)NCc2ccccc2)C1=O (stereo unspecified),-3% (active)
15,Cc1cc(Nc2ccccc2Cl)n2nc(-c3ccco3)nc2n1,78% (inactive)
16,O=S(=O)(Nc1nc2n(n1)C(c1ccc(F)cc1)C=C(c1ccc(Cl)cc1)N2)c1ccccc1 (stereo unspecified),57% (inactive)
17,CCOc1ccccc1N(C)C(=O)c1c2c(nc3ccccc13)C(=O)N(C1CCCCC1)C2,90% (inactive)
18,CCCc1nc2ccccc2c(NC(=O)CN(CC)CC)c1CC,103% (inactive)
19,CCCSc1oc(-c2cccs2)nc1S(=O)(=O)c1ccc(C)cc1,39% (inactive)
20,Cc1ccc(CNC(=O)c2ccc(CSCc3ccccc3Cl)o2)cc1,49% (inactive)
21,O=C(OCc1cc(=O)n2nc(C3CCCCC3)sc2n1)c1ccccc1Cl,59% (inactive)
22,Cc1ccc(-c2nc3cc(C(C)C)ccc3o2)cc1NC(=O)c1cc2ccccc2o1,11% (active)

# — PubChem BioAssay AID463173 (ICCB-Longwood Screening Facility, Harvard Medical School, 2010)
